Data as given in PubChem BioAssay AID540308 (The Scripps Research Institute Molecular Screening Center, 2011).
The campaign covered roughly 360,000 compounds. About 3,500 (0.97%) were called active. The entries come from a sample that favours actives as a whole. Values without a mark were called inactive.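 How the source made its calls: active means activation above a per-plate cutoff, the mean activation of sample wells on that plate plus 3 SD (cut at about 8% in these data); inactive means the rest.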

Each compound was assayed against Melanocortin receptor 4 (Homo sapiens) (UniProt P32245) (assay: MC4R agonists recruiting beta-arrestin, primary screen, cell-based, luminescence, agonist arm of biased-ligand search (AID 540308)). Conditions: U2OS MC4R beta-arrestin complementation, at 8.9 µM, active compounds read high, percent of melanotan II response, DMSO zero.
Chain of Melanocortin receptor 4 (Homo sapiens) (P32245 whole entry, looked up): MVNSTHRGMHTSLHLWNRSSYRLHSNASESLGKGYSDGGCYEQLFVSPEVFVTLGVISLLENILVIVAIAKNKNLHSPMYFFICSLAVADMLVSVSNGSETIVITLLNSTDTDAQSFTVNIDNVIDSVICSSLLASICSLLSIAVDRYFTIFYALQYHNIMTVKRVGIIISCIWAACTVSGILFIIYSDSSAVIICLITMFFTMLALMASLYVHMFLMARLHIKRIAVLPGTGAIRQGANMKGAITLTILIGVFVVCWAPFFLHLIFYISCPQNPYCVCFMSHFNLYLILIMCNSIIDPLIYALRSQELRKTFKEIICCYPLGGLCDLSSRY

Structure (SMILES)	activation
CCCNC(=O)C1(C)CCN(C(=O)c2cc(F)ccc2C)C1 (stereo not drawn)	-0.94%
Cc1cc(=O)n2nc(N3CCCC(C(=O)NCc4ccc(Cl)cc4)C3)sc2n1 (stereo not drawn)	-1.57%
COc1cccc(-c2ccc3c(c2)N(Cc2ccccc2OC)C(=O)C(C)S3)c1 (stereo not drawn)	0.04%
O=C(O)COc1ccc(/C=N/O)cc1Br	-1.99%
O=C(Nc1cccc2ncccc12)c1ccc(-c2ccc(Cl)cc2Cl)o1	20.2% (active)
COc1ccc(NC(=O)c2cc(-c3cc(OC)c(OC)c(OC)c3)nc3ccccc23)c(OC)c1	1.47%
CC(C)Oc1cc(F)ccc1-c1cc(C(=O)Nc2ccc(F)cc2)[nH]n1	-0.4%
CCC(=O)c1ccc(OCC(=O)Nc2ccc(N3CCCCC3)cc2)cc1	3.06%
Clc1ccc(Nc2ncnc3c2nnn3Cc2ccccc2)cc1	19.9% (active)
Cc1ccc(NC(=O)c2sc3nc(N)c(C#N)cc3c2N)cc1	7.55%
COc1ccc(CC(N)c2csc(NC(=O)NC(c3ccccc3)c3ccccc3)n2)cc1 (stereo not drawn)	13.1% (active)
CC(C)(C(=O)N1CCC1(C)C(=O)NS(=O)(=O)c1ccc(Br)cc1)c1ccccc1 (stereo not drawn)	-0.16%
CC(OC(=O)c1cccc(S(=O)(=O)N2CCOCC2)c1)C(=O)NCC1CCCCC1 (stereo not drawn)	0.27%
Oc1cccc2cc(-c3ccncc3)cnc12	-1.87%
COc1cccc(CNC(=O)c2nnn(CC(=O)Nc3cc(Cl)ccc3C)c2N)c1	11.7% (active)
CCCS(=O)(=O)NC(=O)C1(C)CCCN(C(=O)c2ccnc(Cl)c2)C1 (stereo not drawn)	-0.96%
Cc1ccc(C(=O)Nc2c(C#N)c(C)c(C)n2Cc2ccccc2)cc1	0.7%
O=c1[nH]cnc2c1c(-c1ccccc1)cn2-c1ccc(F)cc1	8.69% (active)
CCCOc1ccc(C(=O)C(CCC(CNCC)C(=O)c2ccc(OCCC)cc2)CNCC)cc1 (stereo not drawn)	24.6% (active)
COc1ccc(NC(=O)C2(C)Cc3c(-c4ccc(C(N)=O)cc4)ccnc3O2)cc1 (stereo not drawn)	0.47%
CCOC(=O)c1c(NC(=O)CNC2CCCc3ccccc32)sc(C(N)=O)c1C (stereo not drawn)	8.65% (active)
COc1cc(/C=N/NC(=O)Nc2ccccc2)ccc1OCCOc1ccccc1C	21.2% (active)
CCOc1cc(/C=N/NC(=O)OC)ccc1OCCSc1ccc(Cl)cc1	4.19%
O=C(CCC(=O)Nc1ccccc1)N/N=C/c1ccccc1F	-0.29%

Structure (SMILES)	activation
O=C(NCc1ccccc1)C1CCCN(c2nc3ccsc3c(=O)s2)C1 (stereo not drawn)	8.43% (active)
COc1cccc(-c2cc3nc(NCCOc4ccccc4Cl)n(C)c(=O)c3s2)c1	2.56%
Cc1cccc(-c2cnc(C(O)c3ccc4ccccc4c3)[nH]2)c1 (stereo not drawn)	3.46%
COc1ccc(OCc2cc(C(=O)NCC3(C)COC3)no2)c(Cl)c1	-0.53%
OC[C@@H]1CN(Cc2ccc(F)cc2)C[C@H](n2cnc3c(NC4CCCC4)ncnc32)O1	-2.29%
COc1cccc(/C=C2\SC(=S)N(CCCC(=O)N3CCOCC3)C2=O)c1	-0.8%
O=C(NCc1cccnc1)c1cc(C2CCCN(C(=O)CCCc3ccccc3)C2)on1 (stereo not drawn)	0.26%
CC1(Oc2cccc(F)c2)CCN(Cc2ccccc2OC(F)F)C1 (stereo not drawn)	-1.66%
CCCS(=O)(=O)NC(=O)C1(C)CCCN(C(=O)c2cc(C)on2)C1 (stereo not drawn)	1.12%
COC(=O)c1c(C)[nH]c(C(=O)NCCc2ccc(S(N)(=O)=O)cc2)c1C	0.27%
C=CCn1c(SCC(=O)c2ccc(Br)cc2)nnc1C(C)NC(=O)Cc1ccc(OC)cc1 (stereo not drawn)	9.94% (active)
CC1(C(=O)NCc2ccc(F)c(F)c2)Cc2c(-c3ccc4c(c3)OCO4)ccnc2O1 (stereo not drawn)	-2.86%
COC(=O)C(C)Oc1ccc2c(c1)O/C(=C\c1cccc(Br)c1)C2=O (stereo not drawn)	0.36%
CC1(C(=O)NS(=O)(=O)c2ccccc2)CCN1C(=O)C/C=C/c1ccccc1 (stereo not drawn)	-2.25%
O=C(Nc1ccc(N2CCOCC2)cc1)c1cccc2c(-c3ccc(F)c(F)c3)coc12	3.52%
CCc1nc2ccc(C(=O)N(C)CCN(C)C)cn2c1N(CC)CCOC	-1.01%
Cn1cc(S(=O)(=O)NC(c2ccccc2)c2ccccc2)c(=O)n(C)c1=O	-0.18%
CCOc1ccc(NC(=O)COc2ccc(C(=O)NC3CCCc4ccccc43)cc2OC)cc1 (stereo not drawn)	9.26% (active)
Clc1ccc2nc(-c3ccccc3)nc(C(Cl)Cl)c2c1	1.35%
C=CCn1c(SCCOc2ccc(OC)cc2)nnc1C(NC(=O)c1ccc(OC)cc1)C(C)C (stereo not drawn)	2.5%
COC(=O)c1cc(OCC(=O)NC2CCCc3ccccc32)cc(C(=O)OC)c1 (stereo not drawn)	-1.2%
CCOc1ccc(C(=O)Nc2ccc(S(=O)(=O)NCC3CCCO3)cc2)cc1OCC (stereo not drawn)	-3.73%
Cc1ccc(S(=O)(=O)N(C)C)cc1NC(=O)COC(=O)c1c(C)noc1C	-0.85%
Cc1ccccc1S(=O)(=O)NC(=O)C1(C)CCN1C(=O)C1(c2ccccc2)CCCC1 (stereo not drawn)	-0.26%

Structure (SMILES)	activation
NC(Cc1ccc(F)cc1)c1csc(Nc2nncc3ccccc23)n1 (stereo not drawn)	6.94%
CCN(CC)C(=O)Oc1ccc(Br)cc1C(=O)Nc1ccc(F)c(Cl)c1	11.6% (active)
Oc1c(Cl)cc(Cl)c(Cl)c1Cc1c(O)c(Cl)cc(Cl)c1Cl	9.22% (active)
Cc1ccc(Nc2nnc(SCC(=O)c3cc4ccccc4o3)s2)cc1C	11% (active)
CCCOc1ccc(F)cc1-c1cc(C(=O)Nc2ccc(F)cc2)[nH]n1	0.53%
CC(=O)Nc1ccc(NC(=S)NC(=O)c2ccc([N+](=O)[O-])c(C)c2)cc1	0.22%
O=C(CCc1ccccc1)Nc1ccnn1C1CCN(Cc2ccc(OCCO)cc2)CC1	1.84%
COC(=O)Cn1nc(-c2ccccc2)c2cc(Cl)ccc21	-2.4%
COC(=O)c1ccc(OCC(=O)NC(C)(C)C)cc1	-0.44%
O=C(/C=C/c1c(Cl)cccc1Cl)NCc1ccccc1	19.2% (active)
Cc1cc(C)cc(NS(=O)(=O)Cc2ccccc2)c1	0.25%
CCc1ccc(-c2cc(C(=O)NN3CCN(C)CC3)c3ccccc3n2)cc1	-0.59%
COc1ccc(C(=O)n2nc(C)c(Br)c2C)cc1OC	1.71%
OC(c1ccc(F)cc1)c1ncc(-c2cccc(C(F)(F)F)c2)[nH]1 (stereo not drawn)	1.88%
CCc1nc2ccc(C(=O)N3CCC(O)(Cc4ccccc4)CC3)cn2c1N(C)C(=O)Cc1ccccc1	-0.81%
Cc1ccc(S(=O)(=O)NCCC(=O)Nc2ccc(C)c(Cl)c2)cc1C	10.6% (active)
CCc1nc2c(OCc3ccc(C(=O)OC)cc3)cccn2c1N(C)C(=O)C(C)C	1.62%
COc1cccc(CNC(=O)c2cccnc2Sc2ccc(Cl)cc2)c1	0.85%
COc1cccc(CNc2nc(NCc3cccs3)nc3ccsc23)c1	-1.2%
CCCCNc1c(-c2ccc(OC)c(Sc3ccc(OC)cc3)c2)nc2ccc(Cl)cn12	-1.91%
CCCn1c(C)cc(/C=C(\C#N)C(=O)OCC(=O)Nc2cc(OC)c(OC)c(OC)c2)c1C	1.33%
O=C(Nc1ncc2c(n1)CC(c1ccco1)CC2=O)c1ccc(Cl)cc1 (stereo not drawn)	-1.23%
CCCNC(=O)c1cc(C2CCCCN2S(=O)(=O)c2cn(C)cn2)on1 (stereo not drawn)	-0.95%
O=C(Nc1ccc(S(=O)(=O)Nc2nccs2)cc1)c1cc(-c2ccncc2)nc2ccccc12	1.73%

Structure (SMILES)	activation
Cc1nn(C)c(C(=O)NNC(=S)NC2CCCCC2)c1Cl	-2.05%
COc1ccccc1N1CCN(C(=O)C(=O)N/N=C/c2ccccc2F)CC1	-3.16%
CCCC(=O)N1CCC1(C)C(=O)NCc1ccc(SC)cc1 (stereo not drawn)	-2.08%
CC(C)c1cc(C(=O)NC2CCCCCC2)c2ccccc2n1	-0.07%
COc1cccc2sc(N(CCCN(C)C)C(=O)C(c3ccccc3)c3ccccc3)nc12	11.3% (active)
COC(=O)C1=C(O)/C(=C/c2ccc(OCC(=O)Nc3ccccc3)cc2)N=C1C	-2.96%
O=C(NCc1ccc(F)cc1)c1cc(C2CCCCN2C(=O)C2CCCCC2)on1 (stereo not drawn)	-0.53%
Cc1cc(NC(=O)CSCC(=O)NC(C)c2ccccc2)no1 (stereo not drawn)	3.59%
CC1(C(=O)Nc2ccccc2Br)CCN1C(=O)CC1CC1 (stereo not drawn)	1%
O=C(COC(=O)CCCN1C(=O)c2cccc3cccc(c23)C1=O)NC1CCS(=O)(=O)C1 (stereo not drawn)	0.21%
COc1ccc(CNC(=O)c2ccc(Br)s2)cc1OC	-3.45%
CCCC(=O)N1CCC1(C)C(=O)Nc1ccc(-n2cncn2)cc1 (stereo not drawn)	0.24%
COC(=O)c1sccc1NC(=O)c1ccc(Cl)cc1	3.1%
C/C(=N\NC(=O)CSc1nc2ccccc2c(=O)n1-c1ccccc1C)c1cccs1	-1.88%
COc1ccccc1C(=O)COC(=O)COc1ccc(C#N)cc1	-0.25%
N/C(=N\OC(=O)c1ccc2c(c1)OCO2)c1ccc(Br)cc1	0.57%
c1cc(-c2ccc3[nH]ccc3c2)n2ccnc2c1	-0.92%
O=C(c1cc2cc(F)ccc2[nH]1)N1CCN(c2ccc(F)cc2)CC1	9.41% (active)
CC(=O)c1ccc(Nc2nc(C(N)c3ccccc3Cl)cs2)cc1 (stereo not drawn)	-0.98%
CCc1nc2c(OCc3ccc(C(F)(F)F)cc3)cccn2c1N(C)C(=O)CC(C)C	-1.6%
O=C(NCc1ccc(F)cc1)c1cc(C2CCCCN2C(=O)c2cccs2)on1 (stereo not drawn)	-0.1%
